What all share (assay): NCI-60 one-dose screen, 48 h (100 = growth as untreated, 0 = no growth, -100 = all killed)
One assay relates to HCT-15 colon. The note with it: 10 µM unless noted.
The test system of the next assay is HT29 colon. As to conditions: 10 µM unless noted.
The test system of a further assay is SNB-75 CNS. As to conditions: 10 µM unless noted.
In the next assay the test system is SNB-19 CNS. The note with it: 10 µM unless noted.
The next assay has as its system U251 CNS. The note with it: 10 µM unless noted.
The next assay deals with PC-3 prostate. The note with it: 10 µM unless noted.
Another assay concerns SK-MEL-5 melanoma. As to conditions: 10 µM unless noted.
For the next assay, the system named is UACC-62 melanoma. As to conditions: 10 µM unless noted.
The subject of the next assay is LOX IMVI melanoma. As to conditions: 10 µM unless noted.
A further assay relates to SK-MEL-28 melanoma. The note with it: 10 µM unless noted.
The subject of the next assay is EKVX NSCLC. The note with it: 10 µM unless noted.
For the next assay, the system named is UO-31 renal. The note with it: 10 µM unless noted.
The subject of another assay is TK-10 renal. As to conditions: 10 µM unless noted.
In another assay the test system is ACHN renal. As to conditions: 10 µM unless noted.
A further assay deals with CAKI-1 renal. As to conditions: 10 µM.
In a further assay the test system is A498 renal. The note with it: 10 µM unless noted.
The next assay concerns CCRF-CEM leukemia. The note with it: 10 µM unless noted.
Another assay deals with SN12C renal. As to conditions: 10 µM unless noted.
For another assay, the system named is MOLT-4 leukemia. The note with it: 10 µM unless noted.
A further assay deals with SK-MEL-2 melanoma. As to conditions: 10 µM unless noted.

This is part of a sample that, as a whole, favours compounds with a hit. Of some 83,000 tested, about 20% had one in any assay.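 Testing used 96-well plates and a 48-hour single-concentration exposure. Example: -40 means 40% of the starting cells died.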 A number with no mark means an inactive call. Active and inactive are the calls of the source. The calls were made as follows: active = growth percent below 10; inactive = the rest.

Consider `CCN1CCN(Cc2ccc(C(=O)Nc3nc4ccc(Oc5ccnc(C(=O)NC)c5)cc4s3)cc2C(F)(F)F)CC1`, for which the growth in the assay with HCT-15 colon is 6.98% (active); in the assay with HT29 colon it was 3.42% (active); in the assay with SNB-75 CNS, 75.9%; in the assay on SNB-19 CNS, 66.6%; in the assay with U251 CNS, 41.9%; in the assay on PC-3 prostate, 46.1%. For the same molecule, the growth with SK-MEL-5 melanoma was 17.7%; in the assay with UACC-62 melanoma, 24.6%; with LOX IMVI melanoma, -11.8% (active); in the assay on SK-MEL-28 melanoma, -66.5% (active); in the assay with EKVX NSCLC, 52.4%; with UO-31 renal, 33.2%. Besides, the growth in the assay with TK-10 renal was 91.6%; in the assay with ACHN renal, 57.4%; with CAKI-1 renal it was 47.2%; with A498 renal it was 74.1%; in the assay on CCRF-CEM leukemia it was 60.6%.

On to `COc1ccc(-c2nc3cc(Cl)c(Cl)cc3n2CC(=O)N=Nc2c(O)[nH]c3ccc(Br)cc23)cc1`, for which the growth in the assay with HCT-15 colon was -44.8% (active); in the assay on HT29 colon, -24% (active); in the assay with SNB-75 CNS, 47.3%; with SNB-19 CNS, 22%; in the assay with U251 CNS, -58% (active); in the assay with PC-3 prostate, -47.1% (active). The growth with SK-MEL-5 melanoma is 51.5%; in the assay on UACC-62 melanoma, 4.88% (active); with LOX IMVI melanoma it was -77.9% (active); in the assay on SK-MEL-28 melanoma it was -66.9% (active); with EKVX NSCLC it was 4.81% (active); in the assay on SN12C renal it was -20.1% (active). In addition, the growth with UO-31 renal is -34.9% (active); in the assay on TK-10 renal it was 6.26% (active); in the assay with ACHN renal, -83% (active); with CAKI-1 renal, -76.8% (active); in the assay with CCRF-CEM leukemia it was 39%; with MOLT-4 leukemia it was 36.4%.

For the molecule `CC1CCN(S(=O)(=O)c2ncsc2-c2ccccc2)CC1`, the growth was 79% in the assay on HCT-15 colon; 88.5% in the assay with HT29 colon; 55.6% in the assay with SNB-75 CNS; 83% in the assay with SNB-19 CNS; 57.9% with U251 CNS; 80.8% in the assay with PC-3 prostate. The growth with SK-MEL-5 melanoma is 96.8%; in the assay on UACC-62 melanoma, 96.5%; in the assay with SK-MEL-28 melanoma, 75.3%; with SK-MEL-2 melanoma it was 96.2%; in the assay with EKVX NSCLC, 74.7%; in the assay on SN12C renal, 95.4%. Moreover, the growth with UO-31 renal was 86.9%; in the assay with TK-10 renal, 127%; in the assay with ACHN renal, 87%; with CAKI-1 renal it was 77.4%; with A498 renal, 81.6%; in the assay on CCRF-CEM leukemia, 74.2%. In addition, in the assay on MOLT-4 leukemia, the growth was 66.7%.

Regarding `COc1cc2c3c(n(CCCNC4CCCC4)c(=O)c2cc1OC)-c1cc2c(cc1C3=O)OCO2`, the growth in the assay with HCT-15 colon is -68.6% (active); with HT29 colon, -55.1% (active); with SNB-75 CNS it was 84.9%; with SNB-19 CNS, 46.2%; in the assay with U251 CNS, -87.9% (active); in the assay on PC-3 prostate it was -84.7% (active). The growth was 95% in the assay with SK-MEL-5 melanoma; 74% with UACC-62 melanoma; -82.3% (active) with LOX IMVI melanoma; 95.8% with SK-MEL-28 melanoma; -67.4% (active) in the assay on EKVX NSCLC; -60.9% (active) in the assay on SN12C renal. Further, the growth in the assay with UO-31 renal was 76.2%; with ACHN renal, -95.5% (active); with CAKI-1 renal it was 11.7%; with A498 renal, 80.3%; in the assay with CCRF-CEM leukemia, -13.8% (active).

On to `COCCOc1ccc(-c2csc(NC(C)=O)n2)cc1NS(=O)(=O)c1cccc2c(N(C)C)cccc12`, for which the growth was 94.5% in the assay on HCT-15 colon; 89.3% in the assay with HT29 colon; 94.2% in the assay with SNB-75 CNS; 71% in the assay on SNB-19 CNS; 99.5% in the assay with U251 CNS; 68.5% in the assay with PC-3 prostate. In addition, the growth in the assay with SK-MEL-5 melanoma is 78.8%; in the assay with UACC-62 melanoma, 60.8%; in the assay on LOX IMVI melanoma, 98.4%; in the assay with SK-MEL-28 melanoma it was 83.1%; in the assay on EKVX NSCLC, 85.2%; in the assay on SN12C renal, 79.8%. Also, the growth in the assay with UO-31 renal is 64.2%; in the assay on TK-10 renal, -21.2% (active); with CAKI-1 renal, 71.3%; in the assay on A498 renal, 74.8%; with CCRF-CEM leukemia it was 105%.

Take `C#C[C@]1(O)CC[C@H]2[C@@H]3CC=C4c5sc(Nc6cccc(C)n6)nc5CC[C@]4(C)[C@H]3CC[C@@]21C`: the growth was 15.6% in the assay on HCT-15 colon; 37.7% with HT29 colon; -23.9% (active) in the assay on SNB-75 CNS; 18.5% in the assay with SNB-19 CNS; 6.3% (active) in the assay with U251 CNS; -1.41% (active) with PC-3 prostate. Moreover, the growth is 3.52% (active) in the assay with SK-MEL-5 melanoma; -20.9% (active) with UACC-62 melanoma; -55% (active) in the assay with SK-MEL-28 melanoma; -9.35% (active) in the assay with SK-MEL-2 melanoma; 8.96% (active) in the assay with EKVX NSCLC; 56.4% in the assay on SN12C renal. The growth was -15.4% (active) in the assay with UO-31 renal; 77.2% with TK-10 renal; 33.1% with ACHN renal; 2.65% (active) in the assay on CAKI-1 renal; -29.2% (active) with A498 renal; 2.04% (active) with CCRF-CEM leukemia. The growth with MOLT-4 leukemia is -25.2% (active).

With `C[C@@H]1C[C@H]2C(=O)OCC(NC(=O)[C@H](Cc3cc(F)cc(F)c3)NC(=O)Nc3ccc(Cl)cc3F)C(=O)N3CCC[C@H]3C(=O)N3CCCC[C@H]3C(=O)N[C@@H](C)C(=O)N2C1` (stereo partly drawn), the growth with HCT-15 colon is 11.1%; in the assay with HT29 colon, 15.6%; in the assay on SNB-75 CNS it was 46.8%; in the assay on SNB-19 CNS, 24.4%; in the assay with U251 CNS it was 28.8%; in the assay with PC-3 prostate, 17.3%. The growth is -12.3% (active) with SK-MEL-5 melanoma; 26.7% with UACC-62 melanoma; 4.29% (active) in the assay with LOX IMVI melanoma; 39.7% with SK-MEL-28 melanoma; 27.7% in the assay with EKVX NSCLC; 18.2% in the assay with SN12C renal. Besides, the growth in the assay with UO-31 renal is 30%; in the assay on TK-10 renal, 52.8%; in the assay with CAKI-1 renal it was 21.5%; in the assay with CCRF-CEM leukemia it was 31.3%; in the assay on MOLT-4 leukemia, 33.2%.

As to `C#C[C@]1(O)CC[C@H]2[C@@H]3CC=C4c5sc(Nc6ccc(OC)nc6)nc5CC[C@]4(C)[C@H]3CC[C@@]21C`, the growth in the assay with HCT-15 colon was -66.4% (active); with HT29 colon, -4.57% (active); in the assay on SNB-75 CNS it was -8.98% (active); in the assay on SNB-19 CNS, 50.5%; with U251 CNS, 17.8%; with PC-3 prostate, 29.9%. The growth is 52.1% with SK-MEL-5 melanoma; 70.5% in the assay with UACC-62 melanoma; 68.8% in the assay with SK-MEL-28 melanoma; 68% in the assay on SK-MEL-2 melanoma; 48.7% in the assay on EKVX NSCLC; 70.5% in the assay on SN12C renal. Besides, the growth in the assay with UO-31 renal was 32.6%; in the assay with TK-10 renal, 124%; in the assay on ACHN renal, 33.4%; in the assay with CAKI-1 renal it was 23.8%; in the assay with A498 renal, 25.9%; in the assay on CCRF-CEM leukemia it was 8.55% (active). For the same molecule, the growth in the assay on MOLT-4 leukemia is 3.4% (active).
